This assay relates to Trypanosoma brucei. The experiment in a line: Trypanosoma brucei 72 hour study. Type of assay: functional, organism-based. The arrangement: scale not given: in the data most compounds retested in dose-response had high values.

The structures appear in SMILES notation. The campaign covered roughly 66,000 compounds. About 960 (1.5%) showed an effect of 50% or more. Shown is part of a subset that was picked to be rich in strong results.

For `O=C(C1CCC1)N1CCO[C@H]2[C@H](OCCCn3cccn3)CC[C@@H]21.O=C(O)C(F)(F)F`, the “Percent Effect” value (30.3 µM, […]) is recorded as -14.88%.
Same read-out and setting: under `CC(C)c1nnsc1CN1CCc2[nH]nc(-c3ccc(Cl)cc3)c2C1` stands 100.2%; under `CCc1nc(C)sc1CN1CCc2[nH]nc(-c3ccc(F)c(F)c3)c2C1`, 9.305%.
Still for that read-out and setting: under `CC(C)c1nnsc1CN1CCc2[nH]nc(-c3ccc(F)c(F)c3)c2C1` stands 8.442%.
As to `Cn1nc(N2CCCC(C(=O)Nc3nc4ccccc4s3)C2)ccc1=O` (stereo not given), the “Percent Effect” value (30 µM, 30.03 µM) was -10.15%.
As for `Cc1nc(COC[C@@H]2CCC[C@@]23CN(C)CCO3)cs1.O=C(O)C(F)(F)F`, where the note is “30 µM, 30.03 µM”, the “Percent Effect” value amounted to 42.28%.
Regarding `Cc1ncc(C(=O)NC2CCN(CCOc3ccc(Br)cc3)CC2)s1`, the “Percent Effect” value (30.3 µM, […]) amounted to 9.7%.
Same read-out and setting: under `CCc1nnsc1C(=O)NC1CCN(CCOc2ccc(Br)cc2)CC1` stands 50.82%; under `Cc1nc(C(=O)NC2CCN(CCOc3ccc(Br)cc3)CC2)cs1`, 34.31%.
As for `CN(C)CC1CN(C(=O)Cc2ccccc2)Cc2nccn2C1.O=C(O)C(F)(F)F` (stereo not given), the “Percent Effect” value (30 µM, 30.03 µM) was -30.18%.
On the same count and under the same terms, for `CC(=O)N1CCC2(CCN(C(=O)c3ccc(Cl)c(C(F)(F)F)c3)C2)C1` (stereo not given) the value was 28.83%; for `NC(=O)C1CCCN1Cc1cccc(NC(=O)c2ccsc2)c1` (stereo not given), 12.83%; for `NC(=O)C1CCN(Cc2cccc(NC(=O)c3ccsc3)c2)CC1`, 50.19%.
For `NC(=O)C1CCCN1Cc1cccc(NC(=O)c2cc(Cl)cc(Cl)c2)c1` (stereo not given), the “Percent Effect” value (30 µM, 30.03 µM) is 26.87%.
As to `O=C(c1cc(C2CCCCN2CCO)n[nH]1)N1CCOCC1.O=CO` (stereo not given), the “Percent Effect” value (30.3 µM, […]) is given as -18.9%.
Same read-out and setting: under `CC(C)c1cc(C(=O)N2CCc3nc(C4CCCN4)ncc3C2)cs1.Cl` (stereo not given) stands -27.95%.
As to `CCN(CC)Cc1ccc(C(=O)N2CCCC2c2cnn(C)c2)o1` (stereo not given), the “Percent Effect” value (10 µM) amounted to 2.271%.
`CNC(=O)CN(C)Cc1ccc(F)cc1Cl`: the “Percent Effect” value (30 µM, 30.03 µM) is -10.17%.
Still for that read-out and setting: for `CCOc1ccccc1NC(=O)CN(C)Cc1ccccc1Cl` the value was 104.4%; for `CCOc1ccccc1NC(=O)NCc1ccoc1`, -38.02%; for `CN(CC(=O)Nc1ccccc1C(=O)NC1CC1)Cc1ccccc1Cl`, -3.79%.
Same read-out and setting: under `CCOc1cccc(CNc2ccccc2Cl)c1O` stands -19.48%; under `CCOC(=O)c1ccccc1NC(=O)CN(C)Cc1ccccc1Cl.O=C(O)C(=O)O`, 103.8%.
Consider `O=C(NCCc1cccs1)[C@H]1CO[C@H]2CCN(CC3CC3)C[C@H]2C1.O=C(O)C(F)(F)F`, for which the “Percent Effect” value (30.3 µM, […]) is given as -52.96%.
The same measure, in the same setting: for `CN(CC(=O)c1ccc2[nH]c(=O)[nH]c2c1)Cc1ccc2c(c1)OCO2` the value was 2.207%.
`CCOCC(O)CN1CCN(C(=O)c2ccc(N(C)C)nn2)CC1` (stereo not given): the “Percent Effect” value reads like this: (30.3 µM, […]) -26.53%; (10 mM, 10 mM as filed; unlikely as a test dose) -123.6%.
Regarding `COc1cc(C(=O)Nc2nc(C)no2)ccc1OC(F)F`, the “Percent Effect” value (10 µM) is listed as -60.85%.
Take `Cc1noc(NC(=O)c2ccccc2)n1`: the “Percent Effect” value (30.3 µM, […]) is reported as 22.26%.
Same read-out and setting: for `Cc1noc(NC(=O)c2ccc(C#N)cc2)n1` the value was -1.812%.
Consider `COc1cc(C(=O)Nc2nc(C)no2)cc(OC)c1Br`, for which the “Percent Effect” value (10 µM) was -27.84%.
Regarding `Cc1noc(NC(=O)c2ccc(Br)cc2)n1`, under “30 µM, 30.03 µM”, the “Percent Effect” value was determined as 95.54%.
On to `Cc1ccc(C(=O)Nc2nc(C)no2)cc1`, for which the “Percent Effect” value (30.3 µM, […]) is reported as 24.35%.
Still for that read-out and setting: for `Cc1noc(NC(=O)CCNC(=O)c2ccc(Br)cc2)n1` the value was -27.06%; for `Cc1noc(NC(=O)c2cccc(Br)c2)n1`, 69.68%.
On to `COc1cc(C(=O)Nc2nc(C)no2)ccc1C`, for which the “Percent Effect” value (30 µM, 30.03 µM) is 38.15%.
On the same count and under the same terms, under `Cc1noc(NC(=O)c2ccc(OC(F)(F)F)cc2)n1` stands 107.1%.
The same measure, in the same setting: for `Cc1noc(NC(=O)c2ccc(C)c(F)c2)n1` the value was 65.47%.
For `Cc1noc(NC(=O)c2ccc(F)cc2)n1`, the “Percent Effect” value (30.3 µM, […]) stood at 23.19%.
Consider `CN1CCc2c(C#N)c(NCCCN3CCOCC3)n3cnnc3c2C1.Cl.Cl`, for which the “Percent Effect” value (30 µM, 30.03 µM) is recorded as 29.08%.
As to `CCOc1ccccc1CN1CCc2nc3ccsc3c(=O)n2CC1.Cl`, where the note is “30.3 µM, […]”, the “Percent Effect” value was -5.491%.
Still for that read-out and setting: for `CCOC1COC2(CCN(Cc3ccc(C)c(C)c3)CC2)C1.O=C(O)C(F)(F)F` (stereo not given) the value was 17.79%.
The same measure, in the same setting: for `COc1ccc(NS(=O)(=O)c2cnc(NC(C)=O)s2)cc1` the value was -9.359%; for `CN(Cc1cccnc1)[C@@H]1CN(Cc2cnn(C)c2)[C@@H]2CCCO[C@H]12.O=C(O)C(F)(F)F.O=C(O)C(F)(F)F.O=C(O)C(F)(F)F.O=C(O)C(F)(F)F`, -6.057%.
As for `O=C(NCc1cccnc1)C1=NN(c2ccccc2)C(=O)CN1`, for the setting “30 µM, 30.03 µM”, the “Percent Effect” value turned out to be 71.31%.
Consider `O=C(Nc1cccnc1)C1=NN(c2ccccc2)C(=O)CN1`, for which the “Percent Effect” value (10 µM) is -65.06%.
For `N#Cc1ccc(CNC(=O)C2=NN(c3ccccc3)C(=O)CN2)cc1`, the “Percent Effect” value (30 µM, 30.03 µM) is listed as -22.79%.
On the same count and under the same terms, for `CC(C)(C)CN1CCN(CC2CC2)C(CCO)C1` (stereo not given) the value was -40.11%.
Still for that read-out and setting: under `O=C(Nc1ccccn1)C1(n2cnnn2)CCCCC1` stands -28.83%.
Take `O=C(O)C(F)(F)F.O=C1N(Cc2ccncc2)CCC12CCCN(c1ncc(F)cn1)C2` (stereo not given): the “Percent Effect” value (30.3 µM, […]) is on record as -38.62%.

Values taken from ChEMBL document CHEMBL3988442, “University of Dundee, Small-Polar-MMV Screening Library” (2021).
